Screening data deposited in PubChem by National Center for Advancing Translational Sciences (NCATS).
Sampled rows, rich in hits. Any-hit rate of the full collection: about 9.2%.
NPC1 prom act = activates the NPC1 promoter. Huh7 NPC1 promoter luciferase reporter, 24 h. Potency, µM (highest dose often 9.22 µM), actives largely listed as activators. hit rate 2.4% among 320,000. AID 485313; further: nearly all actives have a fitted effect of over 60% in size
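Luminescence read-out of NPC1 promoter-driven luciferase in stably transfected Huh7 cells; compounds delivered in DMSO and left 24 h at 37C, 5% CO2, qHTS titration format.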
FLuc counter = counter-screen for miR-21 project: firefly luciferase inhibitors or activators | purified FLuc, Km substrates, luminescence inhibition | Potency, µM (series often up to 57.5 µM), actives largely listed as inhibitors | hit rate 6.9% among 360,000 | AID 588342; further: nearly all actives have a fitted effect of over 55% in size
Target sequence (P08659 whole entry, looked up): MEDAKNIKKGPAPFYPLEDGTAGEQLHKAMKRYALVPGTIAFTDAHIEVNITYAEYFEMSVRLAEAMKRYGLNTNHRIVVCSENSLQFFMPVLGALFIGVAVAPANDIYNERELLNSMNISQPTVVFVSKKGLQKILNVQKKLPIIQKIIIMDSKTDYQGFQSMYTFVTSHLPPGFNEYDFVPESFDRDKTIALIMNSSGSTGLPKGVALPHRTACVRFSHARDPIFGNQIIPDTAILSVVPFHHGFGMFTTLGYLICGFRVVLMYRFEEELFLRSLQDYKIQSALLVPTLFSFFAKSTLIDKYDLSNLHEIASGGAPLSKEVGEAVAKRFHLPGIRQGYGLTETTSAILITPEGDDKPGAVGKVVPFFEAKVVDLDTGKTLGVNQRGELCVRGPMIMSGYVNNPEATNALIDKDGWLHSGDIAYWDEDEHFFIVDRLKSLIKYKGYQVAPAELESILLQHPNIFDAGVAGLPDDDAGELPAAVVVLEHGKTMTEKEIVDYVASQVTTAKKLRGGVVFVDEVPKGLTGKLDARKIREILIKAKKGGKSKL
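Biochemical qHTS of compounds, final roughly 60 µM downward over six points, against 10 nM purified firefly luciferase using Km concentrations of substrates (10 uM D-luciferin, 10 uM ATP) in Tris acetate pH 7.5 buffer; luminescence output.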
ELG1 genotoxic = genotoxicity induction in ELG1-luciferase HEK293T cells; HEK293T ELG1-luciferase reporter, luminescence, 16 h; Potency, µM (top dose mostly 46 µM), most hits filed as activators; hit rate 1.3% among 330,000; AID 504466; further: nearly all actives have a fitted effect of over 60% in size
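Reporter readout depends on ELG1 protein level, which increases with genetic stress. After 16 hr compound exposure at 37 °C, luciferase activity was quantified using ONE-Glo.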
SMN2 splice up = SMN2 splice variant enhancement; HEK293 SMN2-luciferase splicing reporter, luminescence, 30-36 h; Potency, µM (doses to about 46.1 µM), most hits filed as activators; hit rate 2.8% among 210,000; further: nearly all actives have a fitted effect of over 55% in size
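HEK293 cells carry an SMN2 […]–luciferase reporter in which exon 7 inclusion puts luciferase in frame. Cells were plated 10-12 h before compound addition, then incubated 30-36 h at 37C. ONE-Glo luminescence was read; sodium butyrate at 4.5 mM final served as control.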
Rab9 prom act = Rab9 promoter activation; Huh7 Rab9 promoter-luciferase reporter, luminescence, 24 h; Potency, µM (highest dose often 9.22 µM), actives largely listed as activators; hit rate 2.8% among 320,000; further: nearly all actives have a fitted effect of over 60% in size
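Steps: seed 1500 Huh7 Rab9-luc cells per well, rest 2 h at 37 °C; add compound in DMSO; incubate 24 h; add luciferase reagent, 10 min ambient; read luminescence.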
ELG1 DNA repair = inhibitors of ELG1-dependent DNA repair in HEK293T cells | HEK293T ELG1-luciferase reporter, luminescence, 16 h; DNA damage induced by 5-fluorouridine | hit rate 2.3% among 330,000 | AID 504467 | Potency, µM (series often up to 46.1 µM), most hits filed as inhibitors; further: nearly all actives have a fitted effect of over 55% in size
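Cells (2,000 per well) received 5-fluorouridine plus test compound or DMSO and were incubated 16 hr at 37 °C, 5% CO2. Luciferase activity was read by luminescence 30 min after ONE-Glo addition; signal suppression marked inhibition of damage-induced ELG1 function.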
A number is an active result. The call rests on the fitted dose curve; in most records, active means well fitted curve in the direction sought with a large enough effect; inconclusive means small, poorly fitted or top-dose-only effect, or another doubt; inactive means no such curve, though single readings can be large; an effect the other way counts as inactive or inconclusive.

What do the screens show for `CCN(CC)C(=O)c1c(NC(=O)c2cccc(C)c2)sc2c1CCC(C)C2` (centres undefined)?
FLuc counter: 17µM; SMN2 splice up: inactive

Results for COc1ccc(-c2cc(C(F)F)n3ncc(C(=O)N4CCSCC4)c3n2)cc1 ?
NPC1 prom act: inactive; FLuc counter: inactive; ELG1 genotoxic: inactive; SMN2 splice up: inactive; Rab9 prom act: inactive; ELG1 DNA repair: 16µM

What do the screens show for `Cc1ccccc1OCc1nc2ccccc2n1Cc1ccccc1Cl`?
FLuc counter: inconclusive; SMN2 splice up: inactive

Results for c1ccc(-c2nnc(-c3ccccn3)s2)nc1 ?
NPC1 prom act: 0.1µM; FLuc counter: 1.35µM; ELG1 genotoxic: inconclusive; Rab9 prom act: 0.0891µM; ELG1 DNA repair: inconclusive

Results for CCOc1ccc(C)cc1S(=O)(=O)n1cnc2ccccc21 ?
NPC1 prom act: inactive; FLuc counter: inactive; ELG1 genotoxic: inactive; Rab9 prom act: inactive; ELG1 DNA repair: inconclusive

What do the screens show for `Cc1cc(C(=O)N/N=C/c2cc(Cl)cc([N+](=O)[O-])c2O)n[nH]1`?
NPC1 prom act: inactive; FLuc counter: 27µM; ELG1 genotoxic: inactive; Rab9 prom act: inactive; ELG1 DNA repair: 13µM

What do the screens show for `Cc1ccc(C(=O)Nc2nc3c(s2)CCCC3)o1`?
NPC1 prom act: 3.16µM; FLuc counter: 1.69µM; ELG1 genotoxic: 1.16µM; SMN2 splice up: 14.1µM; Rab9 prom act: 1µM; ELG1 DNA repair: inconclusive

How did CC1(C(=O)NCCN2CCOCC2)C=CCN1C(=O)c1ccccc1 (centres undefined) do in these assays?
NPC1 prom act: inactive; FLuc counter: 23.9µM; ELG1 genotoxic: inactive; SMN2 splice up: inconclusive; Rab9 prom act: inactive; ELG1 DNA repair: inconclusive

Results for CCCCN(CCCC)S(=O)(=O)c1ccc(NC(=O)c2cccs2)cc1 ?
NPC1 prom act: inactive; FLuc counter: inactive; ELG1 genotoxic: inactive; SMN2 splice up: inactive; Rab9 prom act: inactive; ELG1 DNA repair: 23µM

Results for COc1ccc(OC)c(/C=C/C(=O)Nc2cccc(S(=O)(=O)NC3=NCCCCC3)c2)c1 ?
NPC1 prom act: inactive; FLuc counter: inconclusive; ELG1 genotoxic: inactive; Rab9 prom act: inactive; ELG1 DNA repair: inconclusive

How did COc1ccc(-c2nc(CSc3nnc(C)n4c3cc3occc34)c(C)o2)cc1OC do in these assays?
FLuc counter: inactive

What do the screens show for `COC(OC)c1ccnc(-c2ccc(OC(=O)c3ccc(F)cc3)cc2)n1`?
NPC1 prom act: inactive; FLuc counter: inconclusive; ELG1 genotoxic: inactive; SMN2 splice up: inactive; Rab9 prom act: inactive; ELG1 DNA repair: inconclusive

What do the screens show for `Cc1ccc(/C([O-])=C(/C(=S)NCc2ccc3c(c2)OCO3)[n+]2ccc(N(C)C)cc2)c(C)c1`?
NPC1 prom act: inactive; FLuc counter: inactive; ELG1 genotoxic: inactive; SMN2 splice up: inactive; Rab9 prom act: inactive; ELG1 DNA repair: inactive

What do the screens show for `O=C(COc1ccc(Cl)cc1)Nc1ccccc1Cl`?
NPC1 prom act: inactive; FLuc counter: 17µM; ELG1 genotoxic: inconclusive; Rab9 prom act: inactive; ELG1 DNA repair: inconclusive

What do the screens show for `NC(=O)N/N=C/c1ccc2cccc(OCc3ccccc3)c2n1`?
NPC1 prom act: inactive; FLuc counter: 19µM; ELG1 genotoxic: inactive; Rab9 prom act: inactive; ELG1 DNA repair: inactive

How did Cc1cnc(C(=O)N2CCc3c([nH]c4ccccc34)C2c2ccc(F)cc2)cn1 (centres undefined) do in these assays?
NPC1 prom act: inactive; FLuc counter: inactive; ELG1 genotoxic: inactive; Rab9 prom act: inactive; ELG1 DNA repair: inconclusive

Results for COC(=O)C(C)Oc1ccc(-c2nccc(-c3cccs3)n2)cc1 (centres undefined) ?
NPC1 prom act: inactive; FLuc counter: 17µM; ELG1 genotoxic: inactive; SMN2 splice up: inconclusive; Rab9 prom act: inactive; ELG1 DNA repair: inconclusive

What do the screens show for `Cc1ccc(-n2ncc3c(NCc4cccnc4)ncnc32)cc1C`?
NPC1 prom act: 2.2µM; FLuc counter: 4.8µM; ELG1 genotoxic: 9.2µM; Rab9 prom act: inconclusive; ELG1 DNA repair: inconclusive

What do the screens show for `COc1ccc(-c2ccc3c(N)c(C(=O)Nc4cccc(C)c4)sc3n2)cc1`?
FLuc counter: inactive; SMN2 splice up: 1.8µM

Results for CCN1C(=NCCOC)N[C@@H](c2cccs2)C(C(=O)OC)=C1C ?
NPC1 prom act: inactive; FLuc counter: inactive; ELG1 genotoxic: inactive; Rab9 prom act: inactive; ELG1 DNA repair: inactive

Results for O=C(NCc1ccccc1)c1ccc(Cn2c(=O)c3cccn3c3cccnc32)cc1 ?
FLuc counter: inactive

Results for Nc1nnc(-c2ccc(Cl)c([N+](=O)[O-])c2)s1 ?
NPC1 prom act: inactive; FLuc counter: inactive; ELG1 genotoxic: inactive; SMN2 splice up: inactive; Rab9 prom act: inactive; ELG1 DNA repair: inactive

Results for COc1ccc(-c2cn3nc(N4CCCC(C(=O)NCc5ccccc5OC)C4)sc3n2)cc1 (centres undefined) ?
FLuc counter: 16.9µM

Results for O=C(/C=C/c1ccc(N2CCCCC2)c([N+](=O)[O-])c1)c1ccc(S(=O)(=O)N2CCCC2)cc1 ?
NPC1 prom act: inactive; FLuc counter: inactive; ELG1 genotoxic: inactive; SMN2 splice up: inactive; Rab9 prom act: inactive; ELG1 DNA repair: inconclusive

How did CCOc1ccc(N2C(=O)S/C(=C\c3cccn3C)C2=O)cc1 do in these assays?
NPC1 prom act: inactive; FLuc counter: inactive; ELG1 genotoxic: inactive; SMN2 splice up: inconclusive; Rab9 prom act: inactive; ELG1 DNA repair: inconclusive

Results for CC1CCc2nc(NC(=O)C3CC3)sc2C1 (centres undefined) ?
NPC1 prom act: inconclusive; FLuc counter: 23.9µM; ELG1 genotoxic: inactive; SMN2 splice up: inconclusive; Rab9 prom act: inconclusive; ELG1 DNA repair: inconclusive

What do the screens show for `CCOC(=O)c1cccc(NC(=O)Cn2nc3c(cc2=O)CCCC3)c1`?
FLuc counter: inactive

What do the screens show for `COc1ccc(-c2nc3c(c(SCC(=O)N4CCCCC4)n2)Cc2cc(Cl)ccc2O3)cc1`?
FLuc counter: inactive; SMN2 splice up: inactive

How did CC(=O)c1cc(-c2ccccc2)n(CC(=O)NCc2ccccc2C)c1C do in these assays?
FLuc counter: inactive; SMN2 splice up: inactive

What do the screens show for `O=C(NCCCO)/C(=C\c1cn(-c2ccccc2)nc1-c1cccnc1)NC(=O)c1ccccc1`?
NPC1 prom act: inactive; FLuc counter: inactive; ELG1 genotoxic: inactive; SMN2 splice up: inactive; Rab9 prom act: inactive; ELG1 DNA repair: inconclusive

What do the screens show for `Cc1nc2sc(C(=O)c3ccccc3)c(N)c2c(C)c1C`?
NPC1 prom act: inactive; FLuc counter: inconclusive; ELG1 genotoxic: inactive; SMN2 splice up: inactive; Rab9 prom act: inactive; ELG1 DNA repair: inactive

Results for O=C(Nc1cccc(-c2cn3c(n2)SCC3)c1)c1ccc2c(c1)OCO2 ?
NPC1 prom act: inactive; FLuc counter: 10.7µM; ELG1 genotoxic: inactive; SMN2 splice up: inactive; Rab9 prom act: inconclusive; ELG1 DNA repair: inconclusive
